# Assay outcomes (PubChem BioAssay)
# ALOX15B inhib: 15-hLO-2 (ALOX15B) enzyme inhibition | purified 15hLO-2, xylenol orange hydroperoxide absorbance | Potency, µM (top dose mostly 57.1 µM), inactives show top-dose activity change, negative = inhibition, usual class: inhibitors | 110,000 compounds, 0.56% hits; further: potency means the concentration at half of the fitted maximal effect; nearly all actives have a fitted effect of over 60% in size
#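 Purified human 15hLO-2 (50 nM final) preincubated with compounds 15 min at room temperature in 25 mM Hepes pH 7.5, 0.01% Triton X-100, then 45 uM arachidonic acid added for 90 min; hydroperoxide detected via ferrous/xylenol orange, 573/405 nm absorbance ratio.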
# HPGD block: blocks human HPGD enzyme activity; P15428; purified HPGD, NADH fluorescence kinetic, PGE2 substrate; Potency, µM, for the others: at the highest dose activity change, negative = inhibition, usual class: inhibitors; 150,000 compounds, 4.3% hits; AID 894; active means well fitted inhibition curve with a large enough effect, not every such curve was filed as active; inconclusive means small, poorly fitted or top-dose-only effect, or another doubt; inactive means no such curve, though single readings can be large or run the other way; further: potency means the concentration at half of the fitted maximal effect
# Target sequence (P15428 whole entry, looked up): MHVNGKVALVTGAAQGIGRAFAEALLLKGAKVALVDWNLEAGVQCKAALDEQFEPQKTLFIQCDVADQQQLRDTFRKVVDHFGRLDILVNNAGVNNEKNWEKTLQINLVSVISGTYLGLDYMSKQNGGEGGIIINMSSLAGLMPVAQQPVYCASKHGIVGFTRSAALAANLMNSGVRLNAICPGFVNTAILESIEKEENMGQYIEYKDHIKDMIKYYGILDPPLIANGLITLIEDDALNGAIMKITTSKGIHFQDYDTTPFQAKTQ
#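 20 nM HPGD preincubated 15 min at room temperature with compound in 50 mM Tris-HCl pH 8, 0.01% Tween 20. Started with 1 mM NAD+ and 30 uM prostaglandin E2; NADH fluorescence (360/450 nm) read 5 times over 30-s intervals, last minus first.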
# 12-hLO inh: blocks human 12-lipoxygenase activity. Potency, µM (doses to about 57.1 µM), for inactives: at the highest dose activity change, negative = inhibition, usual class: inhibitors. 150,000 compounds, 0.12% hits. P18054. purified 12-hLO, xylenol orange hydroperoxide absorbance; further: potency means the concentration at half of the fitted maximal effect; nearly all actives have a fitted effect of over 55% in size
#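 Xylenol orange chromogenic assay: hydroperoxide from 12hLO oxidises Fe(II), giving red-shifted Fe(III)-XO absorbance. Conditions: 150 nM enzyme, 40 uM arachidonic acid, 25 mM Hepes pH 7.0, 0.01% Triton X-100, 30 min, room temperature.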
# IMPase Li cell: cell-permeable IMPase inhibitors with lithium potentiation. Potency, µM (series often up to 59.4 µM), for inactives: top-dose activity, negative = IMPase inhibition, most hits filed as inhibitors. 210,000 compounds, 0.35% hits. CHO-M1 cells, IP1 TR-FRET (IP-One), carbachol + lithium. AID 1457;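 further: IP1 builds up when IMPase is blocked and the TR-FRET signal falls; potency means the concentration at half of the fitted maximal effect; plate controls were basal vehicle for no effect and high inhibitor control for full effect; nearly all actives have a fitted effect of over 50% in size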
#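 Concentration–response in CHO-M1 cells, lithium-potentiated; 30 min at 37C. IP1 detected by competitive TR-FRET after 10 min lysis at RT. Hill-fitted AC50.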
# IMPase inh: cell-permeable inhibitors of inositol monophosphatase (IMPase); CHO-M1 cells, IP1 accumulation, HTRF TR-FRET ratio; 120,000 tested, under 10 active; AID 901; inhibition (IP1 accumulation), % at 46.1 µM; active means well fitted curve in the direction sought with a large enough effect in the signal ratio, not every such curve was filed as active; inconclusive means small, poorly fitted or top-dose-only effect, or a change in a side signal; inactive means no such curve, though single readings can be large or run the other way; the % refers to the signal ratio;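 further: cells stimulated with carbachol in lithium chloride buffer; plate controls were DMSO basal wells for no effect and reference inhibitor wells for full effect; higher means more IMPase inhibition seen as more IP1 and lower FRET ratio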
# Target sequence (P97697 whole entry, looked up): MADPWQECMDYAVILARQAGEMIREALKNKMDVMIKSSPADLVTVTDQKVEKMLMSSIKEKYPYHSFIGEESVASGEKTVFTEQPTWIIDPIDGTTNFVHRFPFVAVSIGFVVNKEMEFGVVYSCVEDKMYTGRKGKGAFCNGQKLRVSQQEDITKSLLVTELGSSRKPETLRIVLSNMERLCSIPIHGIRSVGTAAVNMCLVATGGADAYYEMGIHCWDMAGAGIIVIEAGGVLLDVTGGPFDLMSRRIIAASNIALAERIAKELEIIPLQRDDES
#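 Measured: the HTRF emission ratio (665/620 nm) plus the 620 nm donor channel, each fitted to the Hill equation to give AC50. Cells were CHO-M1 given compounds up to 46 uM and a 30 min carbachol stimulation at 37C.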
# PNC inhibitor: blocks assembly of the perinucleolar compartment. PC3M PTB-GFP, PNC prevalence imaging, 16 h; active compounds read low. activity change (PNC), negative = inhibition, % at 10 µM. 140,000 compounds, 3.1% hits. AID 2417;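 active means readout at or below -70, meaning at least 70% loss of cells showing the perinucleolar compartment, a nuclear body marking cancer cells; inconclusive means readout between -30 and a set limit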;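 further: plate controls were DMSO wells for no effect and camptothecin positive control wells for full effect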
#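 Compounds are pinned in duplicate onto adhered PC3M cells stably expressing GFP-tagged PTB and incubated 16 h at 37 C. Cells are then fixed, nuclei stained with Hoechst, and PNC-positive cells counted.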
# Numbers without * were called inactive; ? = inconclusive; / = no result given; [ ] = remark or other dose. Hits are enriched below; roughly 5.4% of the tested compounds scored in any of these assays. Unless noted, the call rests on the fitted dose curve; in most records, active means well fitted curve in the direction sought with a large enough effect; inconclusive means small, poorly fitted or top-dose-only effect, or another doubt; inactive means no such curve, though single readings can be large; an effect the other way counts as inactive or inconclusive. Unless noted, on the % scale 0 is the no-effect control and ±100 the full control effect.
SMILES,ALOX15B inhib,HPGD block,12-hLO inh,IMPase Li cell,IMPase inh,PNC inhibitor
C=CCNC(=O)N1CCc2nc(COc3ccccc3)c3c(c2C1)CO[C@@H](C)C3,/,3.0%,1.2%[11.4 µM],-11.5%,/,/
Cc1cc(Cl)ccc1OCCCC(=O)N1CCCCC1,-0.8%,6.31µM*,-1.2%,8.9%[38.3 µM],1.0,-8.8
CCC(=O)Nn1cnc2c(c1=O)C1(CCCCC1)Cc1ccccc1-2,5.9%,-1.0%,-4.2%,39.1%[38.3 µM],-7.4,-105.8*
O=C(CN1CCCC1)N1c2ccccc2Sc2ccc(C(F)(F)F)cc21,/,-12.1%,10.3%,35.3%,22.0,16.7
CCOC(=O)CN1C(=O)N[C@@H](c2cccc(C(F)(F)F)c2)[C@H](C(=O)OC)[C@H]1C,/,-3.5%,0.9%[11.4 µM],5.5%,/,/
COc1cccc(NC(=O)Cc2nnc(SCC(=O)c3ccccc3)n2C)c1,/,31.6µM*,-9.0%,2.0%,4.4,230.0
NC(N)=NC[C@H](N)C(=O)O,-0.4%[11.4 µM],-9.3%,3.5%[11.4 µM],0.0%,/,/
COc1ccc2cc(C(=O)Nc3ccc(F)cc3)sc(=O)c2c1OC,-13.3%,-15.3%,4.0%,-13.9%[38.3 µM],0.6,3.9
Cc1[nH]c2c(Cl)cccc2c1CCNC(=O)C1CCCCC1C(=O)OCC(F)(F)F (centres undefined),/,-3.9%,-4.0%,14.3%,-2.0,-119.3*
Cn1cccc1/C=N/NC(=O)c1ccn[nH]1,/,-4.7%,4.5%,4.7%,-0.9,-119.3*
Cc1ccc(P(=Nc2ccccc2)(N2CCOCC2)N2CCOCC2)o1,2.9%,-0.3%,4.4%,27.6%[38.3 µM],7.9,-91.7*
CCCn1c(C)nc2c(NCCCN(CCO)CCO)nc(C)nc21,2.2%,0.1%,-0.9%,-6.3%,/,/
N[C@@H](Cc1ccccc1)c1nnc2sc(SCc3ccccc3)nn12,-0.1%,28.2µM*,-2.0%,29.5%[38.3 µM],?,23.8
CC(C)c1cc(/C=C(\C#N)C(=O)NCCCc2ccccc2)cc(C(C)C)c1O,/,/,/,-12.5%,/,/
O=C(NC1CCCCC1)c1cc2nc3c(c(C(F)(F)F)n2n1)CCCC3,8.0%[2.29 µM],28.2µM*,4.6%,15.6%[38.3 µM],21.7,-29.2
Cc1cc(-n2c(C)cc(C(=O)CN3C(=O)NC4(CCCC4)C3=O)c2C)no1,0.1%,0.1%,-0.3%,-4.1%,11.1,-116.9*
O=c1[nH]c(CN2CCN(c3ccccc3Cl)CC2)nc2ccsc12,-2.5%,-4.0%,-5.3%,5.3%[38.3 µM],0.2,9.8
CCOC(=O)N1CCC(N2Cc3cccc(C(=O)Nc4ccc(CC)cc4)c3C2=O)CC1,3.3%,-14.0%,-0.5%,22.2%[38.3 µM],1.4,-107.5*
Cc1cc(C)c(C(N)=O)c(Nc2ccc3c(c2)OCCO3)n1,/,-13.5%,1.1%,1.0%,-3.7,-100.0*
CCc1c(C(=O)O)[nH]c2ccc(Br)cc12,-12.2%,6.1%,0.6%,10µM*,?,-8.5
O=C(O)CCc1ccc(-c2ccc(Cl)cc2)o1,-15.3%,?,-11.5%,0.5%[38.3 µM],-5.4,-0.3
CCC(=O)Nc1ccc(-c2ccc(NC(=O)CC)c(OC)c2)cc1OC,/,/,/,-2.7%,/,/
CCC1=C2CC[C@H]3C(=O)N(c4ccccc4)C(=O)[C@H]3[C@H]2[C@@]2(Cc3ccccc3)C(=O)N(CC(=O)OC)C(=O)N2C1=O,6.8%,-2.4%,0.4%,-8.4%,/,/
COC(=O)[C@@H]1C[C@H]1[C@@H](NC(=O)Oc1ccc(F)cc1)c1ccccc1,12.2%,-6.3%,-0.2%,-4.1%,/,/
C[C@@H]1CC[C@H]2[C@H](C)[C@H]3CC[C@H]4C5[C@@H](O)CC6=CC(=O)CC[C@]6(C)[C@H]5C[C@H]4C3C(=O)N2C1 (some centres undefined),/,-1.9%,/,16.7%,/,/
CCCCOC(=O)Nc1ccc(C(C)C)cc1,/,12.6µM*,-1.0%,13.4%,6.4[0.0738 µM],0.4
COc1ccc(-c2nnc(Nc3ccc(OC)c(C(=O)N4CCCCC4)c3)c3ccccc23)cc1,/,14.1µM*,-17.4%,11.0%,-12.0,-22.8
O=C(C1=C(O)C(=O)N(CCCN2CCOCC2)C1c1ccncc1)c1cc2ccccc2o1 (centres undefined),/,-6.9%,-6.7%,-17.8%,-24.6,14.8
